Results published in the supplement of paper PMC6555819.

Assays:
Assay in all cases: PBM binding z-score (relative to random genomic background probes); higher = stronger binding; sequences stand for … in GC…GCGATTGACAGCGTAGAATGAAGG
[1] = system: FXR:RXRa (NR concentration 270 nM, RXRa partner concentration 90 nM)
Method in brief: (§1)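 Binding buffer was PBS pH 7.4 with 2% milk, 0.02% Triton X-100, 1 mM DTT, 0.2 mg/mL BSA and 0.4 mg/ml salmon testes DNA. In it, ligand-free nuclear receptor dimers were incubated 1 h on custom Agilent 4×180K protein-binding microarrays carrying double-stranded probes. Antibodies against each partner (one per run) detected binding, and z-scores were calculated against random background probes after regression normalization of scanned fluorescence.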

[2] = system: LXRa:RXRa (NR concentration 270 nM, RXRa partner concentration 90 nM)
Method in brief: as §1

[3] = system: LXRa homodimer (NR concentration 270 nM)
Method in brief: as §1

[4] = system: LXRb:RXRa (NR concentration 270 nM, RXRa partner concentration 90 nM)
Method in brief: as §1

[5] = system: LXRb homodimer (NR concentration 270 nM)
Method in brief: as §1

[6] = system: PPARa:RXRa (NR concentration 270 nM, RXRa partner concentration 90 nM)
Method in brief: as §1

[7] = system: PPARg:RXRa (NR concentration 180 nM, RXRa partner concentration 90 nM)
Method in brief: as §1

[8] = system: PPARg:RXRa 270nM:90nM, anti-RXR (NR concentration 270 nM, RXRa partner concentration 90 nM)
Method in brief: as §1

[9] = system: PPARg:RXRa 30nM:10nM, anti-RXR (NR concentration 30 nM, RXRa partner concentration 10 nM)
Method in brief: as §1

[10] = system: PPARg:RXRa 90nM:30nM, anti-RXR (NR concentration 90 nM, RXRa partner concentration 30 nM)
Method in brief: as §1

[11] = system: PPARg:RXRa DBDmut IVT, anti-RXR (DBD mutation: RXRa K156A/R161A, NR concentration 270 nM, RXRa partner concentration 90 nM)
Method in brief: as §1

[12] = system: PPARg:RXRa IVT, anti-PPARg (NR concentration 270 nM, RXRa partner concentration 90 nM)
Method in brief: as §1

[13] = system: PPARg DBDmut:RXRa IVT, anti-PPARg (DBD mutation: PPARg1 K132A/R137A, NR concentration 270 nM, RXRa partner concentration 90 nM)
Method in brief: as §1

[14] = system: PPARg DBDmut IVT, anti-PPARg (DBD mutation: PPARg1 K132A/R137A, NR concentration 270 nM)
Method in brief: as §1

[15] = system: PPARg homodimer (NR concentration 180 nM)
Method in brief: as §1

[16] = system: PXR:RXRa (NR concentration 270 nM, RXRa partner concentration 90 nM)
Method in brief: as §1

[17] = system: PXR homodimer (NR concentration 270 nM)
Method in brief: as §1

[18] = system: RARa:RXR (NR concentration 270 nM, RXRa partner concentration 90 nM)
Method in brief: as §1

[19] = system: RARa homodimer (NR concentration 270 nM)
Method in brief: as §1

[20] = system: RARb:RXRa (NR concentration 270 nM, RXRa partner concentration 90 nM)
Method in brief: as §1

| Sequence | PBM binding z-score [1] | PBM binding z-score [2] | PBM binding z-score [3] | PBM binding z-score [4] | PBM binding z-score [5] | PBM binding z-score [6] | PBM binding z-score [7] | PBM binding z-score [8] | PBM binding z-score [9] | PBM binding z-score [10] | PBM binding z-score [11] | PBM binding z-score [12] | PBM binding z-score [13] | PBM binding z-score [14] | PBM binding z-score [15] | PBM binding z-score [16] | PBM binding z-score [17] | PBM binding z-score [18] | PBM binding z-score [19] | PBM binding z-score [20] |
| --- | --- | --- | --- | --- | --- | --- | --- | --- | --- | --- | --- | --- | --- | --- | --- | --- | --- | --- | --- | --- |
| ATCGAAAGGTCGAGGGTGAGTATACCCACCCGAA | 4.29 | 3.45 | 0.143 | 2.57 | 0.248 | 4.67 | 3.72 | 4.25 | 1.3 | 3.04 | -0.26 | 1.94 | 0.623 | 0.934 | 0.976 | 2.41 | -0.393 | 3.41 | 0.53 | 4.09 |
| TTACCAAGGTGAAGGTCGTTGTTCCCTCTGTAGA | 1.41 | 1.32 | 0.195 | 1.41 | -0.491 | 2.58 | 2.54 | 4.08 | 2.07 | 3.78 | 2.23 | 3.49 | -0.665 | -0.042 | 0.635 | 1.47 | 0.134 | 1.76 | -0.318 | 2.4 |
| TCGAGTAGGTTACCAATGGGGCATTCTGCTTTCT | 0.0174 | 1.11 | -0.471 | 0.975 | -0.712 | 1.33 | 0.0267 | 1.1 | 0.935 | 0.902 | 3.32 | 2.53 | -0.301 | -0.867 | -0.334 | -0.0891 | -0.788 | 0.363 | -0.932 | 0.902 |
| CCAGACAGGTGAGTAGGTAACTCAGCCTCGATTA | 0.327 | 0.14 | 0.0547 | -0.023 | -0.401 | 0.695 | 0.545 | 0.565 | -0.111 | 0.0174 | 2.01 | 1.66 | -0.259 | -0.369 | 1.08 | -0.277 | -0.0681 | 0.388 | 0.546 | 0.279 |
| AATACAGGGTCATCGTAGGCCGGAGTACGCACAG | 6.87 | 6.14 | 2.19 | 4.53 | 1.37 | 5.62 | 6.36 | 5.92 | 2.34 | 4.59 | 2.7 | 4.02 | 1.63 | 1.58 | 2.22 | 4.4 | 0.419 | 4.74 | 0.979 | 4.17 |
| TCTGCTAGGTCAACGATGGTCAGCTACTCTGCTA | 3.16 | 2.86 | -0.273 | 1.48 | -0.302 | 3.3 | 2.4 | 3.05 | 1.62 | 2.47 | 4.3 | 4.17 | -0.186 | -0.6 | 0.254 | 1.42 | -0.802 | 1.93 | -0.564 | 4.14 |
| ATATGTAGGTTAAGGGTCTTTCAGGTTGGTTCGC | 1.3 | 1.7 | 0.812 | 1.77 | 0.832 | 4.62 | 8.46 | 8.05 | 6.71 | 8.67 | 7.78 | 7.16 | 1.06 | 1.67 | 2.46 | 1.45 | 1.1 | 1.64 | 1.86 | 1.55 |
